{"source": "PubChem BioAssay AID1490", "about": "(National Center for Advancing Translational Sciences (NCATS), 2009)", "note": "Hit rate of the full screen: of about 310,000 compounds, about 11,000 (3.5%) were called active. About 4% were inconclusive and are not listed. Only a selection was taken, and actives are over-represented in it overall. A number with no mark means an inactive call. Calls follow the shape of the dose curve; as a rule, active = well fitted inhibition curve with a large enough effect; inconclusive = small, poorly fitted or top-dose-only effect, or another doubt; inactive = no such curve, though single readings can be large or run the other way. Potency is read from the fitted curve at half-maximal effect."}
{"target": "4'-phosphopantetheinyl transferase ffp (Bacillus subtilis) (UniProt Q9F4F7)", "test": "qHTS Assay for Inhibitors of Bacillus subtilis Sfp phosphopantetheinyl transferase (PPTase);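 also: the enzyme is Sfp with the accession as filed and its product quenches rhodamine fluorescence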;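 as to largest response in the series, negative = inhibition: 0% = enzyme reaction without inhibitor and -100% = no enzyme wells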", "conditions": "Biochemical Sfp PPTase activity", "outline": "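Fluorescence-quenching assay with 15 nM Sfp, 5 uM rhodamine-CoA and 12.5 uM BHQ-2-labelled ybbR peptide in pH 7.6 Hepes/MgCl2 buffer. Enzyme was pre-incubated with compound for 15 min at room temperature. Rate was taken from the 30-min fluorescence change (525/598 nm).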", "units": {"largest response in the series, negative = inhibition": "%"}}
{"smiles": "O=C1N/C(=C/c2cccn2-c2ccccc2)C(=O)N1c1cccc(Cl)c1", "largest response in the series, negative = inhibition": 12.7}
{"smiles": "CCOC(=O)C(C)n1cnc2c(nnn2-c2ccc(F)cc2)c1=O", "note": "(stereo not given)", "largest response in the series, negative = inhibition": 8.12}
{"smiles": "Cc1ccc(C(=O)CSc2nnc(Cn3nnc4ccccc43)n2C)cc1", "largest response in the series, negative = inhibition": 4}
{"smiles": "CCOc1ccc(N(CC(=O)Nc2cccc(OC)c2)S(C)(=O)=O)cc1", "largest response in the series, negative = inhibition": 21.6}
{"smiles": "Cc1ccc(C(=O)N/C(=C/c2ccco2)C(=O)NCCc2c[nH]c3ccccc23)cc1C", "largest response in the series, negative = inhibition": 21.3}
{"smiles": "CCN(CC(=O)Nc1cccc(S(N)(=O)=O)c1)Cc1nc2ccccc2c(=O)[nH]1", "Potency": "50.1 µM (active)"}
{"smiles": "C/C(CC1CC(C)(C)OC1=O)=N/Nc1nc(-c2ccccc2)cs1", "note": "(stereo not given)", "Potency": "50.1 µM (active)"}
{"smiles": "O=C(C1CC(=O)N(c2ccc(Br)cc2)C1)N1CCCC1", "note": "(stereo not given)", "largest response in the series, negative = inhibition": 5.88}
{"smiles": "O/N=C(\\C[n+]1ccccc1)c1ccc(Br)cc1", "largest response in the series, negative = inhibition": -2.63}
{"smiles": "O=C(c1ccc(Cl)cc1)c1cnc(Nc2ccccc2)s1", "largest response in the series, negative = inhibition": -3.35}
{"smiles": "S=C(c1ccccc1)N1CCCC1", "largest response in the series, negative = inhibition": 9.23}
{"smiles": "O=C(Nc1ccccc1Cl)O/N=C(/c1ccccc1)c1ccccn1", "Potency": "79.4 µM (active)"}
{"smiles": "O=C(CC1C(=O)NCCN1CC(c1ccccc1)c1ccccc1)NCC1CCOCC1", "note": "(stereo not given)", "largest response in the series, negative = inhibition": -5.38}
{"smiles": "CCn1c(SCC(=O)c2ccc(Cl)s2)nnc1-c1cccs1", "largest response in the series, negative = inhibition": -7.42}
{"smiles": "CN(Cc1ccccc1)C(=O)CCc1ccccc1", "largest response in the series, negative = inhibition": 20.4}
{"smiles": "C=CCn1c(SCc2csc(C)n2)nc2scc(-c3ccc(C)o3)c2c1=O", "Potency": "11.2 µM (active)"}
{"smiles": "NC(=O)C1CC(=O)N(c2ccc(OCC(=O)NCc3ccccc3)cc2)C1", "note": "(stereo not given)", "largest response in the series, negative = inhibition": 23.9}
{"smiles": "Nc1ccccc1Sc1ccc(C(F)(F)F)cc1[N+](=O)[O-]", "largest response in the series, negative = inhibition": 4.01}
{"smiles": "COC(=O)c1sc(=S)n(-c2ccc(Cl)cc2)c1C", "largest response in the series, negative = inhibition": -2.12}
{"smiles": "O=C(O)CC1=C(Nc2ccccc2)C(=O)N(c2ccccc2)C1c1ccc(Cl)cc1", "note": "(stereo not given)", "largest response in the series, negative = inhibition": 18.5}
{"smiles": "COC(=O)C(CC(C)C)NS(=O)(=O)c1cc(Br)ccc1Br", "note": "(stereo not given)", "largest response in the series, negative = inhibition": 6.49}
{"smiles": "CCOc1ccc2nc(N(CCN(C)C)C(=O)c3ccc4ccccc4c3)sc2c1", "Potency": "79.4 µM (active)"}
{"smiles": "CC(Sc1nnnn1C1CCCCC1)C(=O)O", "note": "(stereo not given)", "largest response in the series, negative = inhibition": 0.844}
{"smiles": "CCc1nn(CCCC(=O)Nc2ccc(C)c(C)c2)c(=O)c2cc3occc3n12", "largest response in the series, negative = inhibition": 5.57}
{"smiles": "COc1ccc(NC(=O)CN2C(=O)COc3ccc(S(=O)(=O)N4CCOCC4)cc32)c(OC)c1", "largest response in the series, negative = inhibition": 15.2}
{"smiles": "COc1c(O)c2c(=O)cc(OC)c3c4c(OC)cc(=O)c5c(O)c(OC)c6c(c(c1C[C@@](C)(O)[C@H]6C(C)=O)c23)c54", "largest response in the series, negative = inhibition": -14.1}
{"smiles": "CCOC(=O)CC1=CC(=O)Nc2ccccc2N1", "largest response in the series, negative = inhibition": -6.73}
{"smiles": "c1csc(-c2cn3c(n2)SCC3)c1", "Potency": "79.4 µM (active)"}
{"smiles": "O=C(COCc1cc(-c2ccc3c(c2)OCO3)on1)N1CCN(c2cccc(Cl)c2)CC1", "largest response in the series, negative = inhibition": -5.35}
{"smiles": "O=C(N/N=C/c1cccc(OC(=O)c2ccc([N+](=O)[O-])cc2)c1)c1cccnc1", "largest response in the series, negative = inhibition": 10}
{"smiles": "Cc1ccc(C(=O)NNc2ncnc3ccccc23)cc1", "Potency": "70.8 µM (active)"}
{"smiles": "CC(=O)N1CCc2c(sc(NC(=O)CCS(=O)(=O)c3ccccc3)c2C#N)C1", "largest response in the series, negative = inhibition": -1.97}
{"smiles": "CCOc1cc(/C=N/NC(=O)c2cc(-c3ccccc3)nc3ccccc23)ccc1O", "largest response in the series, negative = inhibition": 10.1}
{"smiles": "CC(NC(=O)c1ccco1)c1ccc2c(c1)OCO2", "note": "(stereo not given)", "largest response in the series, negative = inhibition": 11.2}
{"smiles": "O=C(CN1CCN(Cc2ccccc2)CC1)Nc1ccc(F)c(F)c1", "Potency": "56.2 µM (active)"}
{"smiles": "O=C(COc1nsnc1N1CCOCC1)Nc1ccccc1Cl", "largest response in the series, negative = inhibition": 10.1}
{"smiles": "COc1ccc(/C=C/c2c(-c3cccc(C)c3)oc3ccc(-c4ccc5c(c4)OCO5)cc23)cc1", "largest response in the series, negative = inhibition": 1.24}
{"smiles": "O=C(Cn1cc(/C=N/NC(=O)c2cccc(C(F)(F)F)c2)c2ccccc21)Nc1ccc(F)cc1", "Potency": "20 µM (active)"}
{"smiles": "c1nnc2c3c4c(sc3ncn12)CCC4", "largest response in the series, negative = inhibition": -1.58}
{"smiles": "CCCOc1ccc(Cn2c(O)cc(=O)[nH]c2=O)cc1", "Potency": "44.7 µM (active)"}
{"smiles": "CCN(CC)CCCNC(=O)CCn1nc(-c2ccc(Cl)cc2)ccc1=O", "largest response in the series, negative = inhibition": 13.6}
{"smiles": "Cc1ccc(NC(=O)CSc2nnc(-c3cnccn3)n2Cc2ccco2)cc1C", "largest response in the series, negative = inhibition": -38.6}
{"smiles": "Cc1cccc(OCC(=O)Nc2ccc(NC(=O)c3ccco3)c(C)c2)c1", "largest response in the series, negative = inhibition": 16.8}
{"smiles": "CCCN1CCC(=O)N(C(CSc2ccc(OC)cc2)Cc2ccccc2)CC1", "note": "(stereo not given)", "largest response in the series, negative = inhibition": -7.33}
{"smiles": "Cc1nc(N2CCOCC2)sc1C(=O)NN", "Potency": "56.2 µM (active)"}
{"smiles": "CC(C)CCn1c(=O)c2c(nc3n2CCCN3Cc2ccccc2)n(C)c1=O", "largest response in the series, negative = inhibition": 4.31}
{"smiles": "COc1cc(NC(=S)N2CCCC(C)C2)cc(OC)c1OC", "note": "(stereo not given)", "Potency": "20 µM (active)"}
{"smiles": "CCN(CC(=O)Nc1ccc(Cl)c(S(=O)(=O)N(C)C)c1)Cc1nc2ccccc2c(=O)[nH]1", "largest response in the series, negative = inhibition": -31.5}
{"smiles": "COc1ccccc1C(=O)N/C(=C/c1ccco1)C(=O)Nc1ccc(C(=O)O)cc1", "Potency": "50.1 µM (active)"}
{"smiles": "CCOC(=O)c1c(NC(=O)CCC(=O)NCc2ccco2)sc2c1CCCC2", "largest response in the series, negative = inhibition": -8.63}
{"smiles": "O=C1CCC(=O)N(c2ccccc2)N1", "largest response in the series, negative = inhibition": -3.33}
{"smiles": "COc1ccc(NC(=O)CSc2nnc(-c3cccs3)n2Cc2ccco2)cc1OC", "Potency": "22.4 µM (active)"}
{"smiles": "COc1ccc(C(=O)/C=C/c2cccnc2)c(OC)c1", "largest response in the series, negative = inhibition": 9.73}
{"smiles": "Cc1cc(C)cc(Oc2c(C(F)(F)F)oc3cc(OCC(=O)O)ccc3c2=O)c1", "largest response in the series, negative = inhibition": 5.59}
{"smiles": "CC(C)N1CCc2c(sc(NC(=O)Cc3ccccc3)c2C#N)C1", "largest response in the series, negative = inhibition": 11.3}
{"smiles": "COC(=O)c1cccc(N2C(=O)C3C4C=CC(CC4)C3C2=O)c1", "note": "(stereo not given)", "largest response in the series, negative = inhibition": 11.5}
{"smiles": "COc1cc(/C=C/C(=O)O)cc(S(=O)(=O)Nc2ccccc2C(=O)NCCc2ccccc2)c1OC", "largest response in the series, negative = inhibition": 13.6}
{"smiles": "CCCC(=O)N(CCN1CCOCC1)c1nc2ccc(OCC)cc2s1", "largest response in the series, negative = inhibition": 4.61}
{"smiles": "O=C(Cc1ccccc1Cl)N1CCOCC1", "largest response in the series, negative = inhibition": 17}
{"smiles": "CC(=O)c1cc(C#N)c(N2CCCCC2)nc1C", "largest response in the series, negative = inhibition": 10.1}
